The structures appear in SMILES notation. About 83,000 compounds went through this panel and 20% of them were active in at least one assay; those are over-represented in the sample as a whole.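 In brief: 96-well plates, 48 h treatment, single concentration, percent growth endpoint.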 A number with no mark means an inactive call. Activity calls are given as the source filed them. How the source made its calls: active means growth percent below 10; inactive means the rest.

The results in this text go back to PubChem BioAssay (NCI).

Holding throughout (test): NCI-60 one-dose screen, 48 h (100 = growth as untreated, 0 = no growth, -100 = all killed)
Conditions in all cases: 10 µM unless noted

In assay [1] the test system is SK-MEL-2 melanoma.
The test system of assay [2] is EKVX NSCLC.
Assay [3] concerns SN12C renal.
The test system of assay [4] is UO-31 renal.
Assay [5] has as its system TK-10 renal.
The test system of assay [6] is CAKI-1 renal.
The test system of assay [7] is A498 renal.
In assay [8] the test system is CCRF-CEM leukemia.
Assay [9] relates to MOLT-4 leukemia.
Assay [10] deals with ACHN renal.

On to `CCOC(=O)CC1CSC(N/N=C/c2ccc(F)c(Br)c2)=N1` (stereo unspecified), for which the growth in [1] is 104%; in assay [2], 104%; in assay [3] it was 114%; in assay [4], 82.9%; in assay [5], 102%; in assay [6], 95.5%. Further, the growth in assay [7] is 95.7%; in [8], 90%; in assay [9], 88.5%.

For the molecule `COCCn1cc(-c2nc(-c3cn(CCOC)c4ncccc34)cs2)c2cc(F)ccc21`, the growth in assay [1] was 73.8%; in assay [2], 23.2%; in assay [3], 82.3%; in assay [4], 68.3%; in assay [10] it was 76.7%; in assay [6], 86.4%. In addition, the growth is 73.3% in assay [7], 72.5% in assay [8] and 68.9% in assay [9].

With `Cc1nc2sc(C(=O)Nc3cccc(Cl)c3C)c(N)c2cc1C(=O)/C=C/c1ccccc1`, the growth is 33.8% in assay [1]; 43.9% in assay [2]; -55.6% (active) in assay [3]; -60.1% (active) in [4]; -12.9% (active) in assay [5]; -62.1% (active) in assay [6]. The values for the growth in [7], in assay [8] and in assay [9] were -6.27% (active), 8.78% (active) and 16.8%, respectively.

On to `C=C(C)[C@@H]1CC[C@]2(CO)CC[C@]3(C)[C@H](CC[C@@H]4[C@@](C)(CCCN)[C@H](C(=C)C)CC[C@]43C)[C@@H]12`, for which the growth in assay [1] is -61.6% (active); in assay [2], -12.9% (active); in [3], -97.6% (active); in assay [4], -43.4% (active); in assay [10], -100% (active); in assay [6] it was -54.9% (active). In addition, the growth in assay [7] was -85.7% (active); in [8], -16% (active); in assay [9], -32.4% (active).

As to `COC1C(O)CC(OC2CC(OC3CC(O[C@@H]4C(=O)c5c(cc6cc(OC7CC(OC8CC(O)C(O)C(C)O8)C(O)C(C)O7)c(C)c(O)c6c5O)CC4[C@H](OC)C(=O)O)OC(C)C3O)OC(C)C2O)OC1C` (stereo partly specified), the growth in assay [1] was -34.2% (active); in assay [2], 40.4%; in [3], 20.7%; in assay [4], 1.52% (active); in assay [10] it was 2.86% (active); in assay [6] it was 18.1%. The figures for the growth in assay [7], in [8] and in assay [9] were -15.2% (active), 46.1% and 27.2%, respectively.

Consider `COc1ccc(N=C2NN=C(c3c[nH]c4ccccc34)CS2)cc1OC`, for which the growth is 19.1% in assay [1]; 63.3% in [2]; 70.7% in assay [3]; 35.9% in assay [4]; 62.8% in assay [10]; 63.8% in assay [6]. Moreover, the growth in assay [7] was 62.5%; in assay [8], 39.5%; in [9], 39.9%.

Turning to `COc1ccc(C(=O)/C=C/c2ccccc2)cc1S(N)(=O)=O`, the growth in assay [1] is 89.8%; in [2], 95.6%; in assay [3] it was 44.9%; in assay [4], 54.7%; in [5], 66.8%; in assay [6] it was 82.3%. Besides, the growth in assay [7] was 85.3%; in [8] it was 57.8%; in assay [9], 57.5%.

For `COc1ccc(-c2cc(C(=O)N3N=C(c4ccc(N)cc4)CC3c3ccc(Cl)cc3)c3ccccc3n2)cc1` (stereo unspecified), the growth is 20.1% in [1]; 41% in assay [2]; 41% in assay [3]; 45.3% in [4]; 35.6% in [5]; 28.3% in [6]. The growth in assay [7] is -1.93% (active); in [8], 16.5%; in assay [9], 20.5%.

Regarding `C=CC(CC(c1ccccc1)(c1ccccc1)c1ccccc1)N(CC)CC` (stereo unspecified), the growth is 93.7% in assay [1]; 75.7% in [2]; 71.4% in assay [3]; 43.2% in [4]; 73.6% in assay [5]; 65.6% in assay [6]. In addition, the results for the growth in assay [7], in [8] and in assay [9] were 66.3%, 53.5% and 56.2%, respectively.

As to `COc1ccc(/C=N/Nc2c3ccccc3nc3ccccc23)cc1`, the growth was 82.2% in assay [1]; 86.9% in assay [2]; 91% in [3]; 76.1% in assay [4]; 98.9% in [10]; 88.2% in assay [6]. The growth was 69.6% in [7], 90.8% in [8] and 90.3% in [9].

`O=C(NC1CCC(Br)CC1)C1CCCC(S(=O)(=O)NC2CCCCC2)C1` (stereo unspecified): the growth is 17.9% [25 µM] in assay [1]; -19.3% [25 µM] (active) in [2]; 22.2% [25 µM] in [3]; 8.5% [25 µM] (active) in [4]; 18.4% [25 µM] in assay [5]; 13.5% [25 µM] in [6]. In addition, the growth in assay [8] is 18.3% [25 µM]; in assay [9] it was 7.81% [25 µM] (active).

Consider `COc1ccc(-c2nc3ccc(C)cc3c3c2c(=O)n(C)c(=O)n3C)cc1OC`, for which the growth in assay [1] is 123%; in [2], 102%; in [3], 98%; in [4] it was 106%; in [5] it was 106%; in assay [6], 88.4%. Further, the growth in assay [7] is 94%; in assay [8], 92.3%; in assay [9], 101%.

For the molecule `CCN(CC)CCOc1ccc2ccc(=O)oc2c1`, the growth was 103% in [1]; 105% in [2]; 100% in assay [3]; 82.9% in [4]; 97% in assay [10]; 90.9% in [6]. For the same molecule, the growth in [7] is 98.5%; in assay [8], 3.66% (active); in assay [9], 4.48% (active).

Consider `O=C1OCC2=C1C(c1ccccc1)c1cc3c(cc1N2CCO)OCCO3` (stereo unspecified), for which the growth in [1] is 57.3%; in assay [2], 48.4%; in assay [3], 35.1%; in assay [4], 68.4%; in [10] it was 36.7%; in [6] it was 51%. Moreover, the values for the growth in assay [7], in assay [8] and in assay [9] were -21.2% (active), 10.5% and 21.4%, respectively.

In the case of `CCCC(=O)NC(c1ccc2c(c1)OCO2)c1cc(Cl)c2cccnc2c1O` (stereo unspecified), the growth in assay [1] was 58.7%; in assay [2], 30.1%; in [3], 38.1%; in assay [4], -8.37% (active); in assay [5], 37.6%; in assay [6], 18.1%. Also, the growth in [7] is 43.6%; in assay [8], 13.2%; in [9] it was 16.6%.

Consider `CSc1nc(-c2ccco2)c(C#N)c(=O)n1C`, for which the growth in [1] was 94.3%; in [2], 98.4%; in assay [3], 110%; in [4], 112%; in [5], 104%; in [6], 89.2%. The growth in assay [7] was 103%; in [8], 88.7%; in assay [9], 95.1%.

As to `COC1C(O)CC(OC2CC(OC3CC(O[C@@H]4C(=O)c5c(cc6cc(OC7CC(OC8CC(O)C(O)C(C)O8)C(O)C(C)O7)c(C)c(O)c6c5O)CC4[C@H](OC)[C@@H](O)C(C)=O)OC(C)C3O)OC(C)C2O)OC1C` (stereo partly specified), the growth in assay [1] was -37.7% (active); in assay [2], 19.8%; in assay [3], 17%; in [4] it was 0.176% (active); in [10], 0.949% (active); in assay [6] it was 29.3%. The growth was -78.8% (active) in [7], 16.6% in assay [8] and -2.23% (active) in [9].

As for `Cc1ccc(OCCOCCOCCOc2ccc(C)n(O)c2=S)c(=S)n1O`, the growth in assay [1] is 57%; in [2], 24.9%; in assay [3], 28.7%; in assay [4], 42%; in [10], 44.6%; in assay [6], 31.7%. Further, the growth in assay [7] is 52.5%; in assay [8], 11.2%; in assay [9], 10.7%.

As for `COc1ccc2cc(C(=O)N3CCC([C@@H](C)C(=O)NCc4ccc5c(c4)OCO5)CC3)[nH]c2c1`, the growth in assay [1] is 63.6% [50 µM]; in assay [2] it was 73.4% [50 µM]; in [3], 53.2% [50 µM]; in assay [4], 41.5% [50 µM]; in assay [10], 29.4% [50 µM]; in assay [6], 60.3% [50 µM]. Moreover, the growth in assay [7] was 80.4% [50 µM]; in [8], 85.8% [50 µM]; in assay [9] it was 78.2% [50 µM].

As for `CCN(CC)CCCNc1cc(OC)c(OC)c2cccnc12`, the growth was 88.1% in [1]; 100% in assay [2]; 57.3% in [3]; 46.6% in [4]; 42.3% in [10]; 52.5% in [6]. The growth in assay [7] is 81.8%; in [8] it was 74.6%; in assay [9] it was 52.8%.

With `Clc1ccc2nn3c4ccccc4c(OCCN4CCOCC4)nc3c2c1`, the growth was 112% in [1]; 84.3% in [2]; 87.9% in assay [3]; 49.2% in assay [4]; 84.8% in assay [5]; 50.4% in assay [6]. The results for the growth in [7], in assay [8] and in assay [9] were 3.87% (active), 96.2% and 95.3%, respectively.

`CC(C)(C)CC(C)(C)Nc1c(-c2c(O)c3ccccc3oc2=O)nc2sc3ccccc3n12`: the growth was 66.2% in assay [1]; 26.6% in assay [2]; 51% in [3]; 16% in [4]; 32.3% in [5]; 23.5% in [6]. Moreover, the figures for the growth in [7], in assay [8] and in assay [9] were 69.6%, 23.4% and 28.5%, respectively.

Regarding `CN(C)CCCNC(=O)c1cncnc1Nc1ccc2c(ccn2Cc2cccc(F)c2)c1`, the growth was 107% in assay [1]; 96.6% in assay [2]; 84.9% in [3]; 71.5% in [4]; 103% in [5]; 83.7% in assay [6]. Further, the growth in assay [7] was 32.7%; in assay [8] it was 67%; in assay [9] it was 72%.

With `O=C(NCCNC(c1ccccc1)C(NCCNC(=O)c1ccccc1)c1ccccc1)c1ccccc1` (stereo unspecified), the growth is 45.9% in assay [1]; 123% in assay [2]; 97.7% in assay [3]; 80.3% in assay [4]; 7.15% (active) in [10]; 61.6% in [6]. Moreover, the results for the growth in [7], in assay [8] and in [9] were 112%, 97.1% and 72.2%, respectively.

Regarding `CN(C)CCCn1c2c(c3ccncc3c1=O)C(=O)c1ccccc1-2`, the growth in [1] was -4.66% (active); in [2], 82.7%; in [3], 6.53% (active); in [4] it was -37.4% (active); in assay [5], 12.8%; in [6] it was 10.8%. Also, the growth in assay [7] is 58%; in assay [8] it was 1.34% (active); in assay [9] it was -15% (active).

Turning to `CC(=O)c1ccc(-n2cc(CN3CCN(c4cc5c(cc4F)c(=O)c(C(=O)O)cn5C4CC4)CC3)nn2)cc1`, the growth in assay [1] is 96.4%; in assay [2], 88.5%; in assay [3] it was 103%; in assay [4], 63.1%; in [5] it was 103%; in assay [6], 87.8%. Further, the growth in [7] is 76.7%; in assay [8], 111%; in assay [9] it was 102%.

For `CCCCCCCCn1ccc2cc(NC(=O)CN3CCN(c4cc(C)nc(Cl)n4)CC3)ccc21`, the growth is 109% in assay [1]; 64.4% in [2]; 100% in assay [3]; 63.5% in assay [4]; 95.1% in [5]; 92.6% in assay [6]. Moreover, the results for the growth in assay [7], in [8] and in [9] were 97.5%, -35.7% (active) and 26.2%, respectively.

As to `Nc1ccc(Br)cc1C(F)(F)F`, the growth is 104% in assay [1]; 109% in [2]; 99.8% in assay [3]; 88.1% in assay [4]; 96.5% in assay [10]; 104% in [6]. Besides, the growth in assay [7] is 107%; in assay [8], 101%; in [9] it was 108%.
